Assay outcomes (PubChem BioAssay)
ELG1 genotoxic = genotoxicity induction in ELG1-luciferase HEK293T cells. HEK293T ELG1-luciferase reporter, luminescence, 16 h. Potency, µM (top dose mostly 46 µM), for the others: at the top dose activity change, positive = activation, usual class: activators. actives 1.3% (n = 330,000); further: % of control where 0% means no effect; nearly all actives have a fitted effect of over 60% in size
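Cells (2,000/well) expressing the ELG1-luciferase fusion are dosed by pin tool and kept 16 hr at 37 °C, 5% CO2. Signal comes from ONE-Glo luciferase reagent after 30 min at room temperature.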
SMN2 splice enh = increases expression of the SMN2 splice variant | actives 2.8% (n = 210,000) | Potency, µM (top dose mostly 46.1 µM), without a hit: top-dose activity change, positive = activation, actives largely listed as activators | HEK293 SMN2-luciferase splicing reporter, luminescence, 30-36 h; further: % of control where 0% means no effect; nearly all actives have a fitted effect of over 55% in size
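qHTS luciferase splicing reporter: luminescence rises when SMN2 exon 7 is included in transfected HEK293 cells. Compound exposure lasted 30-36 h at 37C, with 4.5 mM final sodium butyrate as control, followed by a ONE-Glo read.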
Rab9 promoter act = Rab9 promoter activation. Huh7 Rab9 promoter-luciferase reporter, luminescence, 24 h. Potency, µM (titrated, usually from 9.22 µM), inactives show at the top dose activation, negative = inhibition, hits mostly activators. AID 485297. actives 2.8% (n = 320,000); further: % of control where 0% means no effect; nearly all actives have a fitted effect of over 60% in size
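Steps: seed 1500 Huh7 Rab9-luc cells per well, rest 2 h at 37 °C; add compound in DMSO; incubate 24 h; add luciferase reagent, 10 min ambient; read luminescence.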
FLuc counter = counter-screen for miR-21 project: firefly luciferase inhibitors or activators | Potency, µM (top dose mostly 57.5 µM), without a hit: top-dose activity change, negative = inhibition, actives largely listed as inhibitors | P08659 | actives 6.9% (n = 360,000) | purified FLuc, Km substrates, luminescence inhibition;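 further: plate controls were vehicle for no effect and reference inhibitor for full effect; nearly all actives have a fitted effect of over 55% in size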
Target sequence (P08659 whole entry, looked up): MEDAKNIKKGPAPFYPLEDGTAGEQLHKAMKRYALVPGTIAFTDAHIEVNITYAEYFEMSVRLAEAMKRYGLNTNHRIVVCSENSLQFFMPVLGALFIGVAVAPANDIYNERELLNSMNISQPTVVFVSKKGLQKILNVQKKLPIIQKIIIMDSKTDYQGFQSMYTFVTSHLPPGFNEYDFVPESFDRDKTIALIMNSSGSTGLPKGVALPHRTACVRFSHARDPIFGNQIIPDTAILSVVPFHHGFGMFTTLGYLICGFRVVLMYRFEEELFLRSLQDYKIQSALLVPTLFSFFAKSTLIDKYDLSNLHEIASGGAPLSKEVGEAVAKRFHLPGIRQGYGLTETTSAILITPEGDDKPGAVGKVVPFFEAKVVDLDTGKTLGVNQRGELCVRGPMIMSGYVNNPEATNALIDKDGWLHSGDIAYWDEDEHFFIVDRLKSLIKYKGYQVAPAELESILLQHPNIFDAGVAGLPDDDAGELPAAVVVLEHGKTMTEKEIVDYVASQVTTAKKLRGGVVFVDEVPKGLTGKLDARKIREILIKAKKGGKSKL
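Purified P. pyralis luciferase (10nM final) with 10uM D-luciferin and 10uM ATP (Km levels) in 50mM Tris acetate pH 7.5, 10mM Mg acetate, 0.01% Tween-20, 0.05% BSA; qHTS 6-point titration, ~60 µM downward; luminescence read.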
NPC1 prom act = activators of NPC1 promoter; Huh7 NPC1 promoter luciferase reporter, 24 h; Potency, µM (highest dose often 9.22 µM), inactives show at the highest dose activation, most hits filed as activators; actives 2.4% (n = 320,000); further: % of control where 0% means no effect; nearly all actives have a fitted effect of over 60% in size
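Luciferase expression driven by the NPC1 promoter was measured in stably transfected Huh7 cells after a 24 h compound incubation, using a luciferase reagent and a luminescence read.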
ELG1 DNA repair = ELG1-dependent DNA repair inhibition. HEK293T ELG1-luciferase reporter, luminescence, 16 h; DNA damage induced by 5-fluorouridine. actives 2.3% (n = 330,000). Potency, µM (titrated, usually from 46.1 µM), inactives show top-dose activity change, negative = inhibition, most hits filed as inhibitors. AID 504467; further: on the % scale 0 is the no-effect control and ±100 the full control effect; nearly all actives have a fitted effect of over 55% in size
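DMSO vehicle served as the neutral condition. Each well held 2,000 cells given 5-fluorouridine plus compound; after 16 hr at 37 °C/5% CO2, ONE-Glo was added and luciferase measured 30 min later.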
* hit, by the source's call; ? = inconclusive; · = no result given; [ ] = another dose, or the depositor's remark. A selection: hits, their analogues and other compounds. The true share with any hit is near 9.2%. The call rests on the fitted dose curve; in most records, active means well fitted curve in the direction sought with a large enough effect; inconclusive means small, poorly fitted or top-dose-only effect, or another doubt; inactive means no such curve, though single readings can be large; an effect the other way counts as inactive or inconclusive. Potency means the concentration at half of the fitted maximal effect.

SMILES | ELG1 genotoxic | SMN2 splice enh | Rab9 promoter act | FLuc counter | NPC1 prom act | ELG1 DNA repair
COc1ccc(OC)c(NC(=O)CCNC(=O)c2ccco2)c1 | -3.3% | · | 6.4% | 2.9% | 0.1% | -4.0%
C/C(=N\Nc1ccc(Cl)cc1)c1ccccn1 | 20.6µM* | 14.1µM* | ? | 10.7µM* | 11.3% | ?
Cc1cc(Cl)ccc1Oc1ccccc1C(=O)CC#N | -0.3% | 2.5% | -5.5% | ? | -4.7% | ?
COc1cc(/C=N\Nc2nc3ccccc3[nH]2)cc(OC)c1OC | -2.2% | -23.5% | -6.2% | 10.7µM* | -2.5% | -2.3%
CC1C(=O)N2CCCc3cc(NC(=O)CC(C)(C)C)cc1c32 (stereo not given) | 7.3% | · | -1.9% | 0.6% | -8.8% | 9.9%
O=c1oc2ccccc2cc1-c1ccc(O)cc1O | 4.6% | 2.1% | -2.4% | ? | -1.3% | 16.3%
CC1(c2ccc([N+](=O)[O-])cc2)Nc2ccccc2S1 (stereo not given) | ? | · | ? | 21.3µM* | ? | ?
COCCOC(=O)C1=C(C)NC(=S)NC1/C=C/c1ccccc1 (stereo not given) | 2.6% | -1.0% | -0.2% | -2.1% | 2.6% | 5.8µM*
O=C(NC1=NCCS1)c1ccc(Cl)c(Cl)c1 | ? | · | 0.631µM* | 4.78µM* | 0.631µM* | ?
CCOC(=O)Cn1nnc(-c2ccc([N+](=O)[O-])cc2)n1 | 1.3% | · | -2.3% | -19.8% | 1.1% | 12.6%
CC1CCCC(C)N1C(=O)/C=C/c1ccc(S(=O)(=O)N2CCOCC2)cc1 (stereo not given) | -6.0% | · | -0.7% | -1.4% | -2.8% | 13µM*
COC(=O)Cc1c(C)c2ccc(OCC(=O)N3CCC(C)CC3)c(C)c2oc1=O | -11.8% | · | 4.3% | 3.5% | -3.0% | ?
CCOc1ccccc1C(=O)N1CC(=O)Nc2ccc(C)cc2C1c1ccccc1 (stereo not given) | · | 22.8% | · | 5.1% | · | ·
CCCn1c(C)cc(C(=O)COC(=O)c2cc(S(=O)(=O)NCC(C)C)c(Cl)cc2Cl)c1C | 7.9% | ? | -5.7% | 9.53µM* | 1.3% | ?
CC(C)(C)NC(=O)Nc1ccccc1C(N)=O | -2.1% | -5.5% | -0.6% | 1.1% | -0.6% | 8.8%
COC(=O)c1cccc(Nc2nc(-c3cccnc3)nc3ccccc23)c1 | -11.0% | · | -5.9% | -0.7% | -3.8% | 7.3µM*
CS(=O)(=O)N1CCc2cc(C(=O)Nc3ccc(Cl)cc3)ccc21 | 9.2% | · | ? | ? | ? | -20.4%
O=C(COC(=O)CCS(=O)(=O)c1ccc(Cl)cc1)NCCc1ccccc1 | -0.1% | 28.1% | -2.7% | 0.3% | -0.6% | ?
CCCc1nn(C)c(C(=O)Nc2ccc(Cl)cc2)c1Cl | -3.5% | -12.1% | 9.6% | -9.9% | 11.4% | ?
COc1ccc(/C=C/c2noc(-c3ccccc3O)n2)cc1 | ? | 26.8% | 26.5% | 3.79µM* | ? | ?
Cc1cc(Cl)ccc1OCC(=O)NNC(=O)C1CCCO1 (stereo not given) | 11.3% | -12.8% | -4.7% | -14.2% | 0.5% | ?
O=C(Nc1cccc([N+](=O)[O-])c1)Nc1ccc2c(c1)OCCO2 | ? | 11.2µM* | 1.78µM* | 2.69µM* | ? | ?
O=C(NNC(=S)Nc1ccc(OC(F)F)cc1)c1cc2c(s1)CCCC2 | 1.7% | 15.9% | 12.9% | -4.4% | 0.4% | 14.7%
Cc1ccc(C2/C(=C(\O)c3cnn(-c4ccccc4)c3C)C(=O)C(=O)N2CCN(C)C)o1 (stereo not given) | -0.1% | -22.7% | ? | -13.4% | ? | -0.6%
Cc1ccc(-c2[nH]ncc2/C=N/n2c(C)nc3ccccc3c2=O)cc1 | -5.8% | · | -11.5% | -5.0% | -0.8% | 9.2µM*
SMILES | ELG1 genotoxic | SMN2 splice enh | Rab9 promoter act | FLuc counter | NPC1 prom act | ELG1 DNA repair
COc1ccc(S(=O)(=O)N2CCC(CN3C(=O)c4cccc5cccc(c45)C3=O)CC2)cc1 | 1.5% | -8.6%[1.84 µM] | -1.3% | 0.9% | -0.5% | 10.3µM*
C(=N\Nc1nc(-c2cccnc2)nc2ccccc12)/c1ccccc1 | -3.5% | · | 18.6% | 1.35µM* | 14.2% | ?
CCOC(=O)c1sc2nc(-c3ccccc3)ccc2c1N | 0.517µM* | 0.794µM* | 0.282µM* | 0.19µM* | 0.355µM* | ?
COC(=O)N1CCC2(CC1)CN(C(=O)Nc1ccc(OC)cc1)C2 | · | 5.1% | · | · | · | ·
O=C(CSCc1c(Cl)cccc1Cl)Nc1ccc2c(c1)OCCO2 | 11.8% | 18.4% | 8.1% | 16.9µM* | 13.0% | -2.2%
O=C(N/N=C/c1c[nH]c2ccccc12)c1ccc(Br)cc1 | ? | · | ? | 6.75µM* | 25.7% | ?
CC(C)(C)NC(=O)C(=O)N/N=C/c1cccs1 | ? | ? | 1.78µM* | 15.1µM* | ? | ?
COc1ccc(-c2cc(C(F)(F)F)c(C#N)c(SCC(=O)Nc3ccc(F)cc3)n2)cc1 | · | 4.7% | · | -0.7% | · | ·
Fc1ccccc1/C=N/Nc1ccc(Cl)nn1 | ? | · | ? | 10.7µM* | ? | ?
Cc1ccc(OCc2cc(C(=O)N3CCN(C4CCCC4)CC3)no2)cc1C | 5.4% | · | 28.2% | ? | 3.2% | ?
CC(C)(C)CC(=O)Nc1nnc(CCc2ccccc2)s1 | ? | · | 3.16µM* | ? | 3.16µM* | ?
CCOC(=O)c1[nH]c2ccc(OC)cc2c1NC(=O)CN1CCN(c2ccccn2)CC1 | -5.9% | -1.6% | -3.9% | 2.1% | -2.2% | ?
N#C/C(=C/C=C/c1ccccc1)C(=O)Nc1ccccc1 | -12.4% | -39.0% | -0.9% | -2.2% | -0.4% | 5.8µM*
CCOc1ccc(OCC)c(NS(=O)(=O)c2c(C(=O)N3CCC(C)CC3)c(C)n(C)c2C)c1 | · | · | · | -1.7% | · | ·
COc1ccc(-n2ncc3c(NC4CCCC4)ncnc32)cc1 | · | · | · | 1.35µM* | · | ·
CCOc1ccc(/C=C/C(=O)Oc2ccccc2)cc1 | 5.2% | · | 11.5% | 1.51µM* | -3.6% | 5.5%
Nc1nnc(-c2cc3ccccc3oc2=O)s1 | ? | 17.8µM* | 1.58µM* | ? | ? | ?
O=C(Nc1ccc2c(c1)CCC2)Nc1ccc2c(c1)OCO2 | ? | 12.6µM* | 2.24µM* | ? | 3.55µM* | ?
CCc1ccc(C(=O)NC(CCSC)C(=O)OC)cc1 (stereo not given) | -1.8% | 5.1% | 6.1% | 19µM* | -3.5% | 8.3%
COc1ccc(NC(=O)C2CCN(S(=O)(=O)c3cccc4cccnc34)CC2)cc1OC | 1.5% | 21.9% | -2.2% | 1.2% | -1.0% | ?
O=C(Nc1ccc2c(c1)OCO2)c1cccs1 | · | ? | · | 13.5µM* | · | ·
